VP16 counter – counter-screen for ROR gamma inhibitors: Gal4-VP16 reporter; Potency, µM (series often up to 53.6 µM), actives largely listed as inhibitors; Drosophila S2 Gal4-VP16 UAS-luciferase, luminescence, 20 h; 310,000 tested, 3.5% active; AID 2546;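 further: Gal4-VP16 expression switched on by copper sulfate through the metallothionein promoter; nearly all actives have a fitted effect of over 50% in size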
MCF10A rereplic – induces DNA re-replication in MCF 10a normal breast cells | MCF 10A DNA re-replication, Hoechst nuclear intensity, 48 h | Potency, µM (top dose mostly 46.1 µM), hits mostly activators | 350,000 tested, 2.9% active; further: nearly all actives have a fitted effect of over 50% in size
Giardia kill – Giardia lamblia killing; Giardia lamblia trophozoite viability; activity change, % at 7.66 µM, hits read low; 340,000 tested, 0.15% active; AID 540267; in the data active means activity change below about -80%; inconclusive means between about -30% and that limit;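 further: parasites exposed to compound for two days anaerobically before the ATP read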
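Giardia trophozoites, 100 cells per well, were exposed to compounds for 48 hrs at 37 deg C under anaerobic conditions; viability was then read as ATP content by bioluminescence after 15-30 min at room temperature.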
RORg inh – ROR gamma (mouse) transcription inhibition; P51450; Drosophila S2 Gal4-RORgamma UAS-luciferase reporter, 20 h; Potency, µM (highest dose often 53.6 µM), hits mostly inhibitors; 310,000 tested, 5.4% active; AID 2551; further: nearly all actives have a fitted effect of over 60% in size
Target sequence (P51450 whole entry, looked up, the tested form may be a part): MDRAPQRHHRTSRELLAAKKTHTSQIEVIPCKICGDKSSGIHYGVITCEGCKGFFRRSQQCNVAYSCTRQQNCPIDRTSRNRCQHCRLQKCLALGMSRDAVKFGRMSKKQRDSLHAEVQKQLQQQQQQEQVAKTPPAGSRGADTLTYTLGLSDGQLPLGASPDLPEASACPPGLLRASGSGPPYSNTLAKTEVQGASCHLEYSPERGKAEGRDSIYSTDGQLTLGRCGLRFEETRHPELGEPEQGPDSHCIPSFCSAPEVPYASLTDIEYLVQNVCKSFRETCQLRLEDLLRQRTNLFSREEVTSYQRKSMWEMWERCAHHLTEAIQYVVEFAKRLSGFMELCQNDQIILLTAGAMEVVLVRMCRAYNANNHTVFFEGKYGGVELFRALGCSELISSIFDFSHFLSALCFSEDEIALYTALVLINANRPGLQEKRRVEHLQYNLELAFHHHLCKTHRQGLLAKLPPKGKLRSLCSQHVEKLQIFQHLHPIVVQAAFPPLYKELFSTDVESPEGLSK
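Drosophila Schneider cells stably carrying a metallothionein-driven Gal4 DBD–ROR gamma fusion and a UAS-Photinus luciferase reporter were exposed to compound for 1 hr, then induced with copper sulfate (700 uM final) for 20 hr at ambient temperature before luminescence reading.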
BCR signal inh – blocks chronic active B-cell receptor signaling | AID 493014 | 340,000 tested, 0.05% active | Potency, µM (top dose mostly 46.1 µM), most hits filed as inhibitors | ABC-DLBCL IkBa-CBG/CBR reporter, luminescence ratio, 4 h; active means well fitted inhibition curve with a large enough effect in the signal ratio, with a control signal flat, not every such curve was filed as active; inconclusive means small, poorly fitted or top-dose-only effect, or effect the other way, or a change in a side signal; the % refers to the signal ratio
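Compounds up to 46 uM were incubated four hours with TMD8 cells whose green CBG68 luciferase is fused to IkappaBalpha; red CBR luminescence normalised the signal, and concentration-effect curves were fitted to fusion, red and ratio data.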
SW480 rerep – DNA re-replication induction in SW480 cells | SW480 DNA re-replication, Hoechst DNA content imaging, 48 h | Potency, µM (doses to about 46.1 µM), actives largely listed as activators | 340,000 tested, 1.8% active; further: nearly all actives have a fitted effect of over 55% in size
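Compounds, transferred as 23 nL by pin tool, were incubated with cells for 48 hr; DNA content per nucleus was then quantified by Hoechst staining and fluorescence plate imaging.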
Numbers stand for hits; 0 = inactive; ? = inconclusive; - = no result given; ! = a repeat was not active; [ ] = another dose, or the depositor's remark. This is a sample that favours compounds with a hit; in the whole collection about 8.3% have one here. Unless noted, the call rests on the fitted dose curve; in most records, active means well fitted curve in the direction sought with a large enough effect; inconclusive means small, poorly fitted or top-dose-only effect, or another doubt; inactive means no such curve, though single readings can be large; an effect the other way counts as inactive or inconclusive.

SMILES | VP16 counter | MCF10A rereplic | Giardia kill | RORg inh | BCR signal inh | SW480 rerep
CC(=O)c1cccc(NC(=S)NC(=O)c2ccc(Br)cc2)c1 | 10µM | 0 | 0 | 5.62µM | 0 | ?
CC(C)(C)C(=O)Nc1ccccc1N1CCN(c2ccc(F)cc2)CC1 | 0 | 20.6µM | 0 | 0 | 0 | 0
CCCc1cc(NCc2ccccn2)n2nc(C)c(-c3ccccc3)c2n1 | 0.56µM | ? | 0 | 0.089µM | 0 | 3.3µM
Cc1cccc(Cn2c(C(C)O)nc3ccccc32)c1 (centres undefined) | 0 | 0 | 0 | 0 | 0 | 0
COc1ccccc1C(=O)NCCC(=O)N1CCN(c2ccccc2O)CC1 | - | 0 | 0 | - | 0 | 0
Cc1nn(-c2ccccc2)c(N2CCCC2)c1/C=N/NC(=O)c1ccccc1O | 10µM | ? | 0 | 10µM | ? | 0
CC(=O)c1ccccc1NC(=O)c1ccc(OCc2c(C)noc2C)cc1 | - | 0 | 0 | - | 0 | 0
O=C(Nc1nc(-c2ccccn2)cs1)c1ccc(-c2ccccc2F)o1 | - | 20.6µM | 0 | - | ? | ?
Cc1c2c(c(O)c3c(O)cccc13)C(=O)O[C@H]2C1C(N(C)C)C(O)=C(C(N)=O)C(=O)[C@H]1O (some centres undefined) | 0 | - | - | 0 | - | -
COc1ccc(COC(=O)N/N=C2/C[C@@H](O)[C@@H](O)[C@@H]3[C@@H]4C(=O)N(C[C@@H]5CCCO5)C(=O)[C@H]4CC[C@@H]23)cc1 | 0[10 µM] | - | - | 0[10 µM] | - | -
Cc1ccc(CNc2ccc3c(c2)OCO3)cc1 | 0 | 23µM | 0 | 0 | - | 23µM
C=CCNC(=O)[C@@H]1CSC2c3ccc(OC)c(OC)c3C(=O)N21 (some centres undefined) | 0 | 0 | 0 | 0 | 0 | 0
O=[N+]([O-])c1ccc(N/N=C/c2c[nH]c3ccccc23)c(S(=O)(=O)Nc2ccc(Cl)cc2)c1 | ? | ? | 0 | 0 | 0 | 21µM
O=C(N/N=C/c1c[nH]c2ccccc12)C1COc2ccccc2O1 (centres undefined) | 0 | 20.6µM | ? | 0 | ? | ?
Cn1c(-c2c(N)n(-c3ccccc3)c3nc4ccccc4nc23)nc2ccccc21 | 3.5µM | 8.2µM | 0 | 1.1µM | 0 | 15µM
CCn1c2ccccc2c2cc(Nc3cc(C)nc4ncnn34)ccc21 | ? | ? | 0 | 20µM | ? | ?
N#Cc1ccc(C(=O)NC(=S)N2CCN(C=O)CC2)cc1 | - | 0 | 0 | - | 0 | 0
COc1ccc(C2CC(c3ccccc3)=NN2c2ccc(Cl)c(C(=O)O)c2)cc1 (centres undefined) | 0 | 8.2µM | 0 | 0 | 0 | ?
COc1cc(/C=C2\NC(=S)N(C)C2=O)ccc1OCc1ccccc1F | ? | ? | 0 | 11µM | 0 | ?
COc1ccc(-n2cc(CN(C)C(C)c3ccncn3)c(-c3cccc(F)c3)n2)cc1 (centres undefined) | 0 | 13µM | 0 | 0 | ? | 0
Cc1nnc(NC(=O)c2ccc(S(=O)(=O)N(C)Cc3ccccc3)cc2)o1 | 0.56µM | ? | ? | 0.2µM | 0 | ?
CN(C)Cc1nc2ccccc2c(=O)n1Cc1nc(-c2cccc([N+](=O)[O-])c2)cs1 | 0 | 0 | 0 | 0 | 0 | 0
O=C(N/N=C\c1c[nH]c2ccccc12)c1ccc(O)cc1 | 0 | 0 | 0 | 6.3µM | ? | 0
CC(C)Cn1nc(NC(=O)C2CCCO2)c2cc3ccccc3nc21 (centres undefined) | 0 | 0 | 0 | 0 | ? | 0
C/C(CC(=O)NC12CC3CC(CC(C3)C1)C2)=N\NC(=O)c1ccc(F)cc1 | ? | 0 | 0 | 18µM | ? | 0
SMILES | VP16 counter | MCF10A rereplic | Giardia kill | RORg inh | BCR signal inh | SW480 rerep
O=C(NCC(=O)N1CCCCC1)c1ccc(Cl)cc1Cl | 0 | 0 | 0 | ? | 0 | 0
NCCCCCNC(=O)c1[nH]cnc1C(=O)N[C@@H](Cc1ccccc1)C(=O)OCc1ccccc1 | - | 0 | 0 | - | 0 | 0
O=C(CSC1=Nc2ccccc2C2CC=NN12)NCc1ccco1 (centres undefined) | - | 21µM | 0 | - | ? | ?
COc1ccc(S(=O)(=O)NCC(c2ccco2)S(=O)(=O)c2cccs2)cc1F (centres undefined) | - | - | - | - | 0 | -
O=C(CCCN1C(=O)S/C(=C\C=C\c2ccccc2)C1=O)Nc1ccc(O)cc1 | ? | 12µM | 0 | 0.32µM | ? | ?
Cc1ccc2nc(C)cc(Nc3ccc([N+](=O)[O-])cc3)c2c1 | 5µM | 2.9µM | 0 | 7.1µM | 0 | 9.2µM
N#Cc1c(-c2ccccc2)cc(-c2ccc(O)cc2)nc1N | 0 | 23.1µM | 0 | ? | ? | ?
CCCc1cc(=O)[nH]c(SCC(=O)N2CCc3ccccc32)n1 | - | 0 | 0 | - | 0 | 0
O=C(N/N=C/c1c[nH]c2ccccc12)C1CC1c1ccccc1 (centres undefined) | ? | 0 | 0 | ? | ? | 0
Cc1ccc(C2(C)NC(=O)N(CC(=O)N3c4ccccc4NC(=O)CC3C)C2=O)cc1 (centres undefined) | - | 0 | 0 | - | 0 | ?
O=C(NCc1cccs1)Nc1cccc(Cl)c1 | - | 0 | 0 | - | - | 0
O=C(CN1C(=O)COc2ccccc21)NCCc1ccc(Cl)cc1 | - | - | - | - | 0 | -
CN(C)/C=C/C(=O)c1cnc(-c2ccccn2)s1 | 0 | 0 | 0 | 0 | ? | 0
Cc1ccccc1OCc1nc2ccccc2n1C | ? | 0 | 0 | 20µM | 0 | 0
Fc1ccc(NC(=S)NCc2ccccc2)cc1 | 10µM | 0 | 0 | 8.9µM | 0 | 0
CCc1cccc(C)c1NC(=O)CSc1nnc(C)o1 | 0 | 0 | 0 | 0 | 0 | 0
CCOC(=O)c1cc(-c2ccccc2)n(CCC(=O)N2CCN(c3ccc(OC)cc3)CC2)c1C | 0 | 26µM | 0 | ? | 0 | 0
Cc1ccc(S(=O)(=O)NCC(=O)N/N=C/c2ccccc2O)cc1 | ? | 0 | 0 | 5.6µM | 0 | ?
CCN(C(=O)CSc1nnc(C)c(=O)[nH]1)c1cccc2ccccc12 | - | 0 | 0 | - | 0 | 0
COCCN1C(=S)N[C@@H](c2cccc(F)c2)C(C(=O)OC)=C1C | 11µM! | - | - | 3.5µM! | ? | -
Cc1ccc([N+](=O)[O-])cc1S(=O)(=O)Nc1cccc(S(=O)(=O)Nc2ccccc2C(=O)O)c1 | - | 0 | 0 | - | 0 | 0
CCCn1c(SCC(=O)Nc2ccccc2Cl)n[nH]c1=O | 0 | 0 | 0 | 0 | ? | 0
COc1ccc(C2CC(c3ccccc3)=NN2S(=O)(=O)c2ccccc2)cc1 (centres undefined) | 4.5µM | 0 | 0 | ? | ? | ?
Fc1ccc(CCNC(=S)Nc2ccc(F)cc2)cc1 | 0.89µM | 0 | 0 | 1µM | ? | 0
CC[C@@H]1C(c2ccccc2)=NN(c2ccccc2)[C@H]1C(=O)N1CCOC1=O | 0 | 23µM | 0 | 0 | ? | 0
Cn1c(-c2cc3ccc(OC(=O)C(C)(C)C)cc3oc2=O)nc2ccccc21 | 0 | 0 | 0 | 0 | 0 | ?
COc1cc(/C=N/NC(=O)CCN2CCN(C)CC2)cc2c1OCO2 | 0 | 0 | 0 | 0 | 0 | 0
